Common to all, as to experiment: DAPPL (digital affinity profiling via proximity ligation, sequencing); 10 mM Tris-HCl pH 7.5, 50 mM NaCl, 1 mM DTT, 4% glycerol, room temperature, 30 min; GST-TFs on glutathione beads, 16-mer random dsDNA library, 0.1% formaldehyde crosslink after washing; high values mean tight binding
Conditions in all cases: protein: recombinant; tags: N-terminal GST; dsDNA, one strand shown

One assay deals with T1, FLI1 (Homo sapiens, UniProt Q01543 1-452).
T1 sequence: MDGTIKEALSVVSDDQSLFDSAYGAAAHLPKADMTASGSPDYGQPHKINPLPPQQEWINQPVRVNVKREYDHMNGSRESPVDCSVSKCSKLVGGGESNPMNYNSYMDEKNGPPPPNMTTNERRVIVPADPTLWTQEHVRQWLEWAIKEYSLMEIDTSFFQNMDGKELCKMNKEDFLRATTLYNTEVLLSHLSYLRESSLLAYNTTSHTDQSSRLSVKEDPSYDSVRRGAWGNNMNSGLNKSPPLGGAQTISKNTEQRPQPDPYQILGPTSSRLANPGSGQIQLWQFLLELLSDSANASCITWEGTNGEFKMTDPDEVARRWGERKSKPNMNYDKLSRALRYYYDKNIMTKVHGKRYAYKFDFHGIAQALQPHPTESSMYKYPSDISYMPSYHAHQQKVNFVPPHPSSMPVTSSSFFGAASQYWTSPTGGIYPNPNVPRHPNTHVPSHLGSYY
Summed up:
(§1)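 After expression in yeast as GST fusions, human transcription factors were bound to glutathione beads, DNA-barcoded and mixed with a tag-only sample. The pools were incubated with 200 nmole of a 16-mer random double-stranded DNA library in Tris/NaCl/DTT/glycerol buffer (30 min, room temperature), washed and crosslinked with 0.1% formaldehyde. Proximity ligation with BsaI/T4 ligase ran for 1 h at 37 °C, before PCR amplification and sequencing on an Illumina NextSeq500. Binding signal is a hexamer's read frequency for a factor divided by its frequency for the tag-only sample.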

In the next assay the target is T2, ELK1 (Homo sapiens, UniProt P19419 1-428).
T2 sequence: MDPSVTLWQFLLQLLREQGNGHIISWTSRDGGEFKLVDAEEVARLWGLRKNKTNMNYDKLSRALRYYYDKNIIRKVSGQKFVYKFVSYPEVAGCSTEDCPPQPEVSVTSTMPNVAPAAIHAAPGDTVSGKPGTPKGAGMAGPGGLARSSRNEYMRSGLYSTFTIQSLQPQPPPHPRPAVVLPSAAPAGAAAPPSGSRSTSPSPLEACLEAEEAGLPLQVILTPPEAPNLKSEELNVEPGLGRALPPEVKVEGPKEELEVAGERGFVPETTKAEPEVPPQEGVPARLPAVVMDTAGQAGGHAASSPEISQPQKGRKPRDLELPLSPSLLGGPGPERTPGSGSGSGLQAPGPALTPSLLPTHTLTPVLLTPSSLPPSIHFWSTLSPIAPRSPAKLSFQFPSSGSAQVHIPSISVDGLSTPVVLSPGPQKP
Summed up:
as §1

The next assay has as its target T3, GABPA (Homo sapiens, UniProt Q06546 1-454).
T3 sequence: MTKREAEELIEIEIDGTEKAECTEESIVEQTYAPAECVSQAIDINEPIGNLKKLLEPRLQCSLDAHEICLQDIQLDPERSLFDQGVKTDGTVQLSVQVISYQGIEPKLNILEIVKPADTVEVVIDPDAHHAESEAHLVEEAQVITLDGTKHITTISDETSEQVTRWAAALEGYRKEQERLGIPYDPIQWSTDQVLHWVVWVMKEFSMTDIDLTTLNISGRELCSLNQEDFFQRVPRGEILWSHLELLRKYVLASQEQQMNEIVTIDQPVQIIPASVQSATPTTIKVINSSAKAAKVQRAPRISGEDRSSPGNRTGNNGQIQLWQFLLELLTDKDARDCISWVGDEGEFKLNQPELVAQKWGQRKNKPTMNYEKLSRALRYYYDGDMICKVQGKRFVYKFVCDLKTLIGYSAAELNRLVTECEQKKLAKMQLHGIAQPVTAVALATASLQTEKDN
Summed up:
as §1

The next assay deals with T4, ERG (Homo sapiens, UniProt P11308 1-479).
T4 sequence: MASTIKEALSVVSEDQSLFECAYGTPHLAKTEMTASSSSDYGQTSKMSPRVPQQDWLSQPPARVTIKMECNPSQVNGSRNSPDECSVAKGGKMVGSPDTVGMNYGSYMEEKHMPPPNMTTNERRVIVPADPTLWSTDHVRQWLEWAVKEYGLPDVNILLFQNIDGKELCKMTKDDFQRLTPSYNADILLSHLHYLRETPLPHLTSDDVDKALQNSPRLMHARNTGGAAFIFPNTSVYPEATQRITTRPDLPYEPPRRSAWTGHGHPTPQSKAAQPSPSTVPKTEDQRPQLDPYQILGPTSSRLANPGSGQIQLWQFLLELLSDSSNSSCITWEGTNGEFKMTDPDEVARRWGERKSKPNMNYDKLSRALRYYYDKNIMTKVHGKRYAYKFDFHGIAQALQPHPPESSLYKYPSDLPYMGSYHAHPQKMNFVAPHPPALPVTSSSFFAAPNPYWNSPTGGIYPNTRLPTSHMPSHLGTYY
The essentials:
as §1

The target of a further assay is ELF1 (Homo sapiens, UniProt P32519 1-619). Summed up:
as §1

Another assay addresses T5, EHF (Homo sapiens, UniProt Q9NZC4 1-300).
T5 sequence: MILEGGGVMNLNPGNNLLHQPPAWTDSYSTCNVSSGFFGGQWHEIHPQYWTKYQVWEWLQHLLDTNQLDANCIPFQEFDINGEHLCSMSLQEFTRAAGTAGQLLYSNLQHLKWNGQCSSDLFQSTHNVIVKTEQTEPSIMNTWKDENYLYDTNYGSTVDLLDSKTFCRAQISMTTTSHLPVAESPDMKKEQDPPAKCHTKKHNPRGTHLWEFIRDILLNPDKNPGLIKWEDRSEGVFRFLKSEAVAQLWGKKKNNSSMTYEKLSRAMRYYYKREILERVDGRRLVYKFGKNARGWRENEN
Summed up:
as §1

The target of another assay is SPI1 (Homo sapiens, UniProt P17947 1-270). Summed up:
as §1

Another assay deals with SPIB (Homo sapiens, UniProt Q01892 1-262). The essentials:
as §1

Another assay deals with T6, ELK3 (Homo sapiens, UniProt P41970 1-407).
T6 sequence: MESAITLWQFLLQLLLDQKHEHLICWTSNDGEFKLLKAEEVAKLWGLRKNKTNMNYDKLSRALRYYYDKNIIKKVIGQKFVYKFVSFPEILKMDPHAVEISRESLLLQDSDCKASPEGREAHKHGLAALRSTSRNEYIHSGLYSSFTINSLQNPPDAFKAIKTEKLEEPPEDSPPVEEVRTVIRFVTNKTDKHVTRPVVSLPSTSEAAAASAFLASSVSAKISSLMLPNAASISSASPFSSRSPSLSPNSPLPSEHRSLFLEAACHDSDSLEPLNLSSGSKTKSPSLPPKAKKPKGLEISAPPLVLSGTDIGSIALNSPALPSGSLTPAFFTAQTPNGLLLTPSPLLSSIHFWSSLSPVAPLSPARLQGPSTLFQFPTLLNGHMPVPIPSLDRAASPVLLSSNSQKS
The essentials: as §1

SPIB, sequence (Q01892 whole entry): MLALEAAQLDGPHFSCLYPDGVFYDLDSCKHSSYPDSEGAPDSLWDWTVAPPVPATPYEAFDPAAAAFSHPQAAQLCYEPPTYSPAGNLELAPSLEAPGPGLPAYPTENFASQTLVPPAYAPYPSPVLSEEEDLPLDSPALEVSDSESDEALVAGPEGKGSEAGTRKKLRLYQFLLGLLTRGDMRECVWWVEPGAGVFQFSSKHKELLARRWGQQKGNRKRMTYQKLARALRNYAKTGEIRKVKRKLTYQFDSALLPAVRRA
ELF1, sequence (P32519 whole entry): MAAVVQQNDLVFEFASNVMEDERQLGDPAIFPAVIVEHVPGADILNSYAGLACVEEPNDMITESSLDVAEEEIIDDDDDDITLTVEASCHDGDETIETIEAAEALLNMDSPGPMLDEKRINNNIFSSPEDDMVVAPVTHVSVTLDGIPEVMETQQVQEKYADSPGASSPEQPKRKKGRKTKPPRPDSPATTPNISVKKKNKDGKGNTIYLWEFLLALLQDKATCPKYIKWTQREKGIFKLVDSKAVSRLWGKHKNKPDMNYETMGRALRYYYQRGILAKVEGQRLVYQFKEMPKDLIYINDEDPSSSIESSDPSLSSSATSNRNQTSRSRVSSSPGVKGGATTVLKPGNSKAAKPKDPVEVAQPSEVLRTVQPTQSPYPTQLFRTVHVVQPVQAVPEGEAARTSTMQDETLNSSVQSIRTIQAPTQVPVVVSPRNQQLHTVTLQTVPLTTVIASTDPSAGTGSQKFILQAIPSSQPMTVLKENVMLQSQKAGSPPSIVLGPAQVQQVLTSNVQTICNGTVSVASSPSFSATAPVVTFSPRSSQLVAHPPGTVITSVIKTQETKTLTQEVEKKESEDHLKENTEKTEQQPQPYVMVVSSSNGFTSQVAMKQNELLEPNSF

With CCTAAG, the binding signal was 1.09 fold enrichment (6-mer frequency, TF over GST control) with FLI1; 1.14 fold enrichment (6-mer frequency, TF over GST control) with ELK1; 1.12 fold enrichment (6-mer frequency, TF over GST control) in the assay with GABPA; 1.16 fold enrichment (6-mer frequency, TF over GST control) with ERG; 1.19 fold enrichment (6-mer frequency, TF over GST control) with ELF1; 1.18 fold enrichment (6-mer frequency, TF over GST control) with EHF. Further, the binding signal with SPI1 was 1.06 fold enrichment (6-mer frequency, TF over GST control); with SPIB, 1.21 fold enrichment (6-mer frequency, TF over GST control); with ELK3, 1.17 fold enrichment (6-mer frequency, TF over GST control).
For the sequence CTGGTA, the binding signal in the assay with FLI1 was 1.3 fold enrichment (6-mer frequency, TF over GST control); with ELK1, 1.34 fold enrichment (6-mer frequency, TF over GST control); with GABPA, 1.29 fold enrichment (6-mer frequency, TF over GST control); in the assay with ERG it was 1.4 fold enrichment (6-mer frequency, TF over GST control); with ELF1, 1.38 fold enrichment (6-mer frequency, TF over GST control); in the assay with EHF, 1.4 fold enrichment (6-mer frequency, TF over GST control). In addition, the binding signal is 1.33 fold enrichment (6-mer frequency, TF over GST control) in the assay with SPI1; 1.4 fold enrichment (6-mer frequency, TF over GST control) in the assay with SPIB; 1.35 fold enrichment (6-mer frequency, TF over GST control) with ELK3.
For the sequence TTGGTG, the binding signal in the assay with FLI1 was 1.35 fold enrichment (6-mer frequency, TF over GST control); with ELK1, 1.21 fold enrichment (6-mer frequency, TF over GST control); with GABPA, 1.42 fold enrichment (6-mer frequency, TF over GST control); with ERG it was 1.23 fold enrichment (6-mer frequency, TF over GST control); in the assay with ELF1, 1.3 fold enrichment (6-mer frequency, TF over GST control); in the assay with EHF, 1.43 fold enrichment (6-mer frequency, TF over GST control). Moreover, the binding signal with SPI1 was 1.22 fold enrichment (6-mer frequency, TF over GST control); in the assay with SPIB, 1.22 fold enrichment (6-mer frequency, TF over GST control); with ELK3, 1.55 fold enrichment (6-mer frequency, TF over GST control).
Take AAAAAG: the binding signal in the assay with FLI1 is 1.18 fold enrichment (6-mer frequency, TF over GST control); with ELK1, 1.18 fold enrichment (6-mer frequency, TF over GST control); in the assay with GABPA, 1.25 fold enrichment (6-mer frequency, TF over GST control); with ERG, 1.19 fold enrichment (6-mer frequency, TF over GST control); with ELF1 it was 1.13 fold enrichment (6-mer frequency, TF over GST control); in the assay with EHF, 1.22 fold enrichment (6-mer frequency, TF over GST control). In addition, the binding signal with SPI1 is 1.72 fold enrichment (6-mer frequency, TF over GST control); with SPIB, 1.29 fold enrichment (6-mer frequency, TF over GST control); with ELK3 it was 1.2 fold enrichment (6-mer frequency, TF over GST control).
For the sequence TATCTT, the binding signal was 1.46 fold enrichment (6-mer frequency, TF over GST control) with FLI1; 1.31 fold enrichment (6-mer frequency, TF over GST control) in the assay with ELK1; 1.38 fold enrichment (6-mer frequency, TF over GST control) in the assay with GABPA; 1.26 fold enrichment (6-mer frequency, TF over GST control) with ERG; 1.36 fold enrichment (6-mer frequency, TF over GST control) with ELF1; 1.3 fold enrichment (6-mer frequency, TF over GST control) in the assay with EHF. The binding signal in the assay with SPI1 is 1.3 fold enrichment (6-mer frequency, TF over GST control); with SPIB it was 1.28 fold enrichment (6-mer frequency, TF over GST control); in the assay with ELK3 it was 1.24 fold enrichment (6-mer frequency, TF over GST control).
On to ATCCTA, for which the binding signal in the assay with FLI1 was 1.54 fold enrichment (6-mer frequency, TF over GST control); with ELK1, 1.34 fold enrichment (6-mer frequency, TF over GST control); in the assay with GABPA, 1.37 fold enrichment (6-mer frequency, TF over GST control); with ERG it was 1.4 fold enrichment (6-mer frequency, TF over GST control); with ELF1, 1.37 fold enrichment (6-mer frequency, TF over GST control); in the assay with EHF, 1.3 fold enrichment (6-mer frequency, TF over GST control). The binding signal with SPI1 was 1.27 fold enrichment (6-mer frequency, TF over GST control); with SPIB it was 1.48 fold enrichment (6-mer frequency, TF over GST control); with ELK3 it was 1.43 fold enrichment (6-mer frequency, TF over GST control).
As for GACTCT, the binding signal was 1.3 fold enrichment (6-mer frequency, TF over GST control) with FLI1; 1.28 fold enrichment (6-mer frequency, TF over GST control) with ELK1; 1.37 fold enrichment (6-mer frequency, TF over GST control) with GABPA; 1.34 fold enrichment (6-mer frequency, TF over GST control) in the assay with ERG; 1.37 fold enrichment (6-mer frequency, TF over GST control) in the assay with ELF1; 1.27 fold enrichment (6-mer frequency, TF over GST control) with EHF. Besides, the binding signal with SPI1 is 1.2 fold enrichment (6-mer frequency, TF over GST control); with SPIB, 1.37 fold enrichment (6-mer frequency, TF over GST control); with ELK3, 1.2 fold enrichment (6-mer frequency, TF over GST control).

Source of the values: PMC7862700, “An all-to-all approach to the identification of sequence-specific readers for epigenetic DNA modifications on cytosine”.
